The full list was thinned out, with hits kept by preference.
CD40 NFkB inh – CD40 pathway inhibition in BL2 cells; 83,000 compounds, 0.94% hits; inhibition, % at 10 µM; BL2 NF-kB luciferase reporter, CD40L-induced, 4 h; AID 1053188;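 active means mean inhibition of at least 50% with a set share of replicates also reaching that level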;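 further: 0% = neutral control wells and 100% = IKK inhibitor VII at 50 µM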
Starred values were filed as active, the others as inactive; [ ] = another dose, or the depositor's remark.

SMILES	CD40 NFkB inh
C[C@@H](NC(=O)N(C)C[C@H]1OCc2ccccc2-c2c(n(C)c3ccccc23)C(=O)N([C@@H](C)CO)C[C@@H]1C)c1ccccc1	5.2
c1coc(-c2nnc(-c3ccc4c(c3)OCO4)o2)c1	-46.0
COc1ccc(NC(=O)Nc2ccc3c(c2)C(=O)N([C@@H](C)CO)C[C@@H](C)[C@@H](CN(C)Cc2ccc(C(F)(F)F)cc2)OCCCC[C@H](C)O3)cc1	-0.5
Cc1cnc(NC(=O)c2cc3ccccc3o2)s1	56.0*
Cc1ccc(C)c([N+](=O)[O-])c1	11.8
CC(=O)N(C)C[C@@H]1Oc2ccc(N(C)C)cc2C(=O)N(C)C[C@@H]1C	0.0
COc1ccc(NC(=O)CCc2c(C)nc3nc(C)nn3c2C)cc1	1.6
Cc1ccc(NC(=O)Nc2ccc3c(c2)C(=O)N(C)[C@@H]2CC[C@H](CC(=O)NCC(F)(F)F)O[C@@H]2CO3)cc1	11.9[25 µM]
COc1ccc(C[C@H]2CCn3nncc3COCCCNC2=O)cc1	-2.2[25 µM]
COc1ccc(S(=O)(=O)Nc2ccc3c(c2)C(=O)N([C@H](C)CO)C[C@@H](C)[C@H](CN(C)C(=O)Nc2ccc(C(F)(F)F)cc2)OCCCC[C@@H](C)O3)cc1	4.6
CO[C@@H]1CN(C)C(=O)c2ccc(NC(=O)C3CCCCC3)cc2OC[C@@H](C)N(C)C[C@@H]1C	-8.6
CC(C)NC(=O)Nc1ccc2c(c1)C(=O)N(C)C[C@@H](C)[C@H](CN(C)C(=O)NC(C)C)O2	-28.8
C[C@@H]1CCCCO[C@@H](CN(C)CC2CCCCC2)[C@H](C)CN([C@@H](C)CO)C(=O)c2cc(NC(=O)Nc3ccc(C(F)(F)F)cc3)ccc2O1	17.7
CCc1cnc(N2[C@H](CO)[C@@H](c3ccc(C#CCC4CCCC4)cc3)[C@@H]2C#N)s1	0.7[25 µM]
Cc1cc(C(=O)COC(=O)c2ccccc2O)c(C)n1Cc1cccs1	108.1*
O=C(Nc1ccc(S(=O)(=O)N2CCCC2)cc1)c1ccc(OCC2CCCO2)cc1 (stereo not given)	24.2
O=C(NCc1ccccn1)C1CCN(S(=O)(=O)c2ccccc2)CC1	8.5
C[C@H]1CN([C@@H](C)CO)C(=O)c2ccccc2-c2ccccc2CO[C@H]1CN(C)S(=O)(=O)c1ccsc1	2.9
CN1CCc2c(C#N)c(N3CCCCC3)nc(NCc3ccccc3)c2C1	35.0*
CCCC#Cc1ccc([C@@H]2[C@@H](CO)N3C(=O)CN(C(=O)c4cccnc4)C[C@H]23)cc1	-2.9[25 µM]
O=C(Cc1ccccc1)N1C[C@@H]2[C@H](c3ccccc31)[C@H](CO)N2C(=O)C1CC1	4.2
Cc1ccc(-c2cc(C(=O)NCC3(N(C)C)CCCCC3)c3ccccc3n2)o1	-0.5
CC(=O)N(C)C[C@H]1Oc2ccc(N)cc2CC(=O)N(C)C[C@@H]1C	3.3
Cc1cccc(-c2ccc(C3[C@@H]4CN(C(=O)C5CCCCC5)C[C@H]3N4)cc2)c1 (stereo not given in full)	2.1[25 µM]
Cc1cc(NC(=O)c2ccc3c(c2)OCCO3)no1	78.5*
SMILES	CD40 NFkB inh
COc1ccc(C(=O)Nc2ccc(NC(C)=O)cc2)cc1S(=O)(=O)N1CCCC1	-0.8
Cc1ccc(-c2nnc(NC(=O)c3ccc([N+](=O)[O-])o3)o2)c(C)c1	-4.0
Cc1cc(C)c2c(N)c(C(=O)Nc3nccs3)sc2n1	70.5*
Cc1ccc(-n2ccnc(SCC(=O)NCCc3ccccc3)c2=O)cc1F	54.0*
CCOc1ncccc1C(=O)OCC(=O)Nc1ccc(Cl)cn1	15.2
O=C(C1CCCC1)N1CC(=O)N2[C@H](CO)[C@H](c3ccc(C#CCc4ccccc4)cc3)[C@H]2C1	66.0*
O=C(Nc1ccccc1F)N1C[C@H]2[C@@H](c3ccccc31)[C@H](CO)N2C(=O)C1CC1	-31.1
COc1ccc(NC(=O)N2C[C@@H](O)COC[C@@H]3O[C@@H](CC(=O)N4CCCCC4)CC[C@H]32)cc1	-14.5[25 µM]
CC(=O)OCC(=O)C1(O)CCC2C3CCC4=CC(=O)CCC4(C)C3(Cl)C(O)CC21C (stereo not given)	62.2*
Cc1ccc2nc(N(CCN3CCOCC3)C(=O)CCS(=O)(=O)c3ccccc3)sc2c1	-33.1
O=C(C[C@@H]1CC[C@@H]2[C@H](COC[C@@H](O)CN2Cc2cc(F)ccc2F)O1)NCc1ccc(Oc2ccccc2)cc1	15.2[25 µM]
C[C@@H]1CN([C@H](C)CO)C(=O)c2c(c3ccccc3n2C)-c2ccccc2CO[C@H]1CN(C)S(=O)(=O)c1ccccc1	19.1
CN1C(=O)c2cc(NC(=O)c3ccc(F)cc3)ccc2OC[C@H]2O[C@H](CC(=O)NCC3CCCCC3)CC[C@@H]21	-2.2
O=C(N[C@H]1CC[C@H](CCNC(=O)C2CCCC2)O[C@H]1CO)c1ccccn1	-1.6
NCCOc1ccc(C23CC4CC(CC(C4)C2)C3)cc1	103.7*
CC(C)NC(=O)Nc1ccc2c(c1)CC(=O)N(C)C[C@H](C)[C@H](CN(C)S(C)(=O)=O)O2	1.2
C[C@@H]1CN(C)C(=O)c2cccnc2O[C@@H]1CN(C)C	0.3
Cc1ccc(OCC(=O)N2CCc3ccccc3C2)cc1C	-13.4
CC1Cc2ccccc2N1c1ncnc(N)c1[N+](=O)[O-] (stereo not given)	54.1*
Cc1noc(C)c1NC(=O)N(C)C[C@@H]1OCCCC[C@@H](C)Oc2ccc(NC(=O)Nc3ccc(C(F)(F)F)cc3)cc2C(=O)N([C@H](C)CO)C[C@H]1C	60.1*[25 µM]
COc1cccc(CN2[C@H](CO)[C@H](c3ccccc3)C23CN(C(=O)C2CCCCC2)C3)c1	11.1[25 µM]
CC(=O)N(C)C[C@H]1[C@H](c2ccc(C3=CCCC3)cc2)[C@H](CO)N1CC1CC1	6.0
O=C(NCCNc1ccnc2cc(Cl)ccc12)c1ccccc1F	37.4*
O=C(COc1ccccc1)Nc1ccc(Cl)cn1	-57.0
COc1ccc(C(=O)Nc2ccc(N3CCOCC3)cc2)cc1S(=O)(=O)N1CCCC1	-9.3
SMILES	CD40 NFkB inh
COc1ccc2c3c(n(C)c2c1)[C@H](CO)N(C(=O)NC(C)C)CC31CCN(Cc2nccs2)CC1	-18.1[25 µM]
CC(C)NC(=O)Nc1ccc2c(c1)C(=O)N(C)C[C@@H](C)[C@H](CN(C)S(C)(=O)=O)O2	1.9
Nc1ccc2nc(N3CCOCC3)sc2c1	-44.5
CO[C@H]1CN(C)C(=O)c2cc(NC(=O)NC3CCCCC3)ccc2OC[C@H](C)N(CC2CC2)C[C@@H]1C	-0.7
O=C(Nc1cccc(-c2cn3ccccc3n2)c1)c1cnccn1	-24.6
CCN(CC)c1c([N+](=O)[O-])ncn1C	4.5
COc1ccc(S(=O)(=O)N(C)C[C@H]2OCc3ccccc3-c3c(n(C)c4ccccc34)C(=O)N([C@H](C)CO)C[C@H]2C)cc1	3.9
O=S(=O)(c1ccccc1)N1C[C@@H]2N[C@H](C1)C2c1ccc(/C=C/c2ccccc2)cc1 (stereo not given in full)	11.9
C[C@@H]1CN([C@@H](C)CO)C(=O)c2ccccc2-c2ccccc2CO[C@@H]1CN(C)Cc1ccccc1C(F)(F)F	53.3*[25 µM]
CN1C(=O)c2cc(NC(=O)C3CCC3)ccc2OC[C@H]2O[C@H](CC(=O)NCc3ccccc3F)CC[C@@H]21	-3.7
O=C1C=CC(=O)N1Cc1cccnc1	6.9
C[C@H]1CN(C)C(=O)c2cc(NS(C)(=O)=O)ccc2O[C@H]1CN(C)S(C)(=O)=O	-3.6
CC(=O)Nc1ccc2c(c1)CC(=O)N(C)C[C@H](C)[C@H](CN(C)C(=O)NC(C)C)O2	2.7
CN(C)CCCCOc1ccc(F)cc1	9.7
c1ccc(-c2ccccn2)nc1	2.0
COc1ccc(C2CC2/C(C)=N/OC(=O)c2cccs2)cc1 (stereo not given)	-6.6

Source: PubChem (Broad Institute)
